The record followed here is PubChem BioAssay (EPA / NIEHS).

Active and inactive are the calls of the source. Rule for the calls: active = hit-call score of the fitted dose curve at least 0.9, where 1 is the maximum; inactive = score below 0.9.

Read-out in this test: Matrix Metallopeptidase 1 (MMP1), MMP1 (gene 4312)
The test is described as follows: BSK_hDFCGF_MMP1: BioMAP Diversity Plus: hDFCGF Assay for Matrix Metallopeptidase 1 (MMP1) Biomarker Activity (AID 2283064). As to conditions: primary human foreskin fibroblasts; actives raise or lower the signal. The method, then:
BSK_hDFCGF is a cell-based, multiplexed-readout assay that uses foreskin fibroblast, a human skin primary cell, with measurements taken at 24 hours after chemical dosing in a 96-well plate.BSK_hDFCGF_MMP1 is an assay component measured in the BSK_hDFCGF assay. It measures MMP-1 antibody related to regulation of gene expression using ELISA technology.Data from the assay component BSK_hDFCGF_MMP1 was analyzed into 1 assay endpoint. This assay endpoint, BSK_hDFCGF_MMP1, was analyzed with bidirectional fitting relative to DMSO as the negative control and baseline of activity. Using a type of binding reporter, gain or loss-of-signal activity can be used to understand changes in the signaling as they relate to the gene MMP1. Furthermore, this assay endpoint can be referred to as a primary readout, because this assay has produced multiple assay endpoints where this one serves a signaling function. To generalize the intended target to other relatable targets, this assay endpoint is annotated to the protease intended target family, where the subfamily is matrix metalloproteinase.
The levels of cell surface (or secreted, indicated by the prefix "s") biomarker endpoints were measured by ELISA. Overt cytotoxicity to cells in confluent adherent cultures (all systems other than the BT system) was assessed by measuring total protein levels using sulforhodamine B (SRB) staining in parallel cultures at the time of biomarker measurements, indicated as SRB endpoints. For proliferation assays for adherent cell types, individual cell types are cultured at sub-confluence and relative cell numbers quantified by SRB staining at time points optimized for each system (48 h: 3C and CASM3C systems; 72 h: BT and HDF3CGF systems; 96 h: SAg system). SRB was performed by staining cells with 0.1% SRB after fixation with 10% TCA and reading wells at 560 nm.Viability and proliferation of PBMC (T cells) was quantified by Alamar Blue reduction for the SAg and BT systems. For PBMC viability (referred to as PBMC Cytotoxicity within the assay endpoint names), cells were plated (75,000/well in a 96-well plate) and then chemical samples added for 1 h before addition of activators, SEB and TSST-1 (20 ng/mL final concentration each). Cells were incubated for 90 h. Then, Alamar Blue (20 uL/well) (Invitrogen, Cat DAL1100) was added for 6 h, and the plates were read with a fluorescence microplate reader at 546/580 nm (excitation/emission). For PBMC proliferation, cells were plated and activated as above but incubated for only 16 h prior to addition of Alamar Blue. Plates were read after 6 h.
On to `COP(=S)(OC)SCn1nnc2ccccc2c1=O`, for which the outcome was inactive.

Turning to `Cc1cc(C)nc(Nc2ccccc2)n1`, the outcome was inactive.

In the case of `CCCN(CC)CC1COC2(CCC(C(C)(C)C)CC2)O1` (stereo not given), the half-maximal activity concentration (AC50) was 1.43 µM (active).

Regarding `Nc1c(Cl)c(F)nc(OCC(=O)O)c1Cl`, the result was inactive.

For `CC1(C)C(C=C(Cl)Cl)C1C(=O)OC(C#N)c1cccc(Oc2ccccc2)c1` (stereo not given), the outcome was inactive.

Take `CCCC(=NOCC)C1=C(O)CC(CC(C)SCC)CC1=O` (stereo not given): the outcome was inactive.

Turning to `Cn1c(-c2ccccc2)cc(-c2ccccc2)[n+]1C`, the result was inactive.

Turning to `COP(=O)(OC)O/C(C)=C/C(=O)N(C)C`, the result was inactive.

For the molecule `COc1cc(Cl)c(OC)cc1Cl`, the result was inactive.

As for `CCSC(=O)N1CCCCCC1`, the result was inactive.

On to `CCN(CC)c1nc(C)cc(OP(=S)(OC)OC)n1`, for which the AC50 was 4.09 µM (active).

Take `COC(=O)NC(=S)Nc1ccccc1NC(=S)NC(=O)OC`: the AC50 was 3.97 µM (active).

For `N#Cc1c[nH]cc1-c1cccc2c1OC(F)(F)O2`, the AC50 is 5.28 µM (active).

For `CCCCC(C#N)(Cn1cncn1)c1ccc(Cl)cc1` (stereo not given), the result was inactive.

`Cc1ccc(N=CN(C)C=Nc2ccc(C)cc2C)c(C)c1`: the AC50 was 33.2 µM (active).

Turning to `COC(=O)c1c(C(F)F)nc(C(F)(F)F)c(C2=NCCS2)c1CC(C)C`, the result was inactive.

Turning to `CCOP(=O)(OCC)Oc1nc(Cl)c(Cl)cc1Cl`, the outcome was inactive.

On to `CCOP(=S)(OCC)Oc1nc(Cl)n(C(C)C)n1`, for which the outcome was inactive.

Turning to `CCOc1nc(C(Cl)(Cl)Cl)ns1`, the result was inactive.

On to `O=C(Nc1ccccc1-c1ccc(Cl)cc1)c1cccnc1Cl`, for which the outcome was inactive.

On to `N#CN=C1SCCN1Cc1ccc(Cl)nc1`, for which the result was inactive.

Regarding `CC(C)NC(=O)N1CC(=O)N(c2cc(Cl)cc(Cl)c2)C1=O`, the AC50 was 0.148 µM (active).

For the molecule `CO/N=C(/C1=NOCCO1)c1ccccc1Oc1ncnc(Oc2ccccc2Cl)c1F`, the result was inactive.

With `CCC(C)n1c(=O)[nH]c(C)c(Br)c1=O` (stereo not given), the result was inactive.

With `N#Cc1c(Cl)cccc1Cl`, the outcome was inactive.

As for `CSC(=O)c1c(C(F)F)nc(C(F)(F)F)c(C(=O)SC)c1CC(C)C`, the AC50 is 4.27 µM (active).

As to `CC(C)N1C(=O)N(c2ccccc2)CSC1=NC(C)(C)C`, the result was inactive.

For `Cc1nc(N(C)C)nc(OC(=O)N(C)C)c1C`, the result was inactive.

Consider `COCc1cnc(C2=NC(C)(C(C)C)C(=O)N2)c(C(=O)O)c1` (stereo not given), for which the result was inactive.

Regarding `C=C(C)CN(CC)c1c([N+](=O)[O-])cc(C(F)(F)F)cc1[N+](=O)[O-]`, the half-maximal activity concentration (AC50) is 3.92 µM (active).

As to `CC(C)=CC1C(C(=O)OCc2coc(Cc3ccccc3)c2)C1(C)C` (stereo not given), the result was inactive.

As to `CCOc1nc(F)cc2nc(S(=O)(=O)Nc3c(Cl)cccc3Cl)nn12`, the outcome was inactive.

On to `COP(=S)(OC)Oc1ccc([N+](=O)[O-])c(C)c1`, for which the result was inactive.

For `CCOC(=O)C(C)OC(=O)c1cc(Oc2ccc(C(F)(F)F)cc2Cl)ccc1[N+](=O)[O-]` (stereo not given), the result was inactive.

With `Nc1cnn(-c2ccccc2)c(=O)c1Cl`, the outcome was inactive.

Take `OC(c1ccc(Cl)cc1)(c1ccc(Cl)cc1)C(Cl)(Cl)Cl`: the AC50 is 11 µM (active).

As to `CN/C(=N\[N+](=O)[O-])NCc1cnc(Cl)s1`, the result was inactive.

Regarding `CS(=O)(=O)c1cc(C(F)(F)F)ccc1C(=O)c1cnoc1C1CC1`, the outcome was inactive.

For the molecule `CC1(C)CCC(=Cc2ccc(Cl)cc2)C1(O)Cn1cncn1` (stereo not given), the result was inactive.

As to `CNC(=O)Oc1cccc2ccccc12`, the AC50 was 3.91 µM (active).

The AC50 is the midpoint of the concentration-response curve, whichever way the signal moves.
